Sm TGR block: S. mansoni TGR enzyme inhibition | hit rate 3% among 360,000 | Potency, µM (titrated, usually from 114 µM), inactives show at the top dose activity change, negative = inhibition, actives largely listed as inhibitors | purified TGR, DTNB reduction, TNB absorbance 405 nm; further: potency means the concentration at half of the fitted maximal effect; on the % scale 0 is the no-effect control and ±100 the full control effect; nearly all actives have a fitted effect of over 60% in size
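TGR 20 nM + NADPH 100 uM (dispensed conc.), cpd preinc 15 min RT; start with NADPH (500 uM addition) then DTNB (15 mM addition). Kinetic TNB absorbance, 405 nm filter. Four-parameter Hill fit across titration.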
Shiga inhibitor: blocks Shiga toxin action in Vero cells. AID 2315. inhibition, % at 38.7 µM. hit rate 9.2% among 290,000. Vero cells, Shiga toxin protein synthesis inhibition reporter; in the data active means inhibition mostly above about 28%, no sharp cut-off; inactive means mostly below about 43%; further: 0% is about no effect
CHX counter: counter-screen for Shiga toxin inhibitors: cycloheximide protein synthesis inhibition | cell reporter, cycloheximide protein synthesis inhibition counterscreen | max response, % | hit rate 12% among 300,000 | AID 2314; in the data active means max response mostly above about 13%, no sharp cut-off; inactive means mostly below about 14%; further: read at 38.3 µM for the half of the compounds with a filed dose; 0% is about no effect
Pf growth 96h: P. falciparum growth inhibition at 96 hours; P. falciparum luciferase reporter growth, 96 h; Potency, µM (highest dose often 28.7 µM), without a hit: at the highest dose activity change, negative = inhibition, actives largely listed as inhibitors; hit rate 6.9% among 320,000; AID 504834; further: potency means the concentration at half of the fitted maximal effect; on the % scale 0 is the no-effect control and ±100 the full control effect
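Parasite growth measured via integrated firefly luciferase reporter in P. falciparum. Infected erythrocytes at 2% hematocrit, 0.05% parasitemia final were treated 96 hours at 37 C under 5% CO2, and luminescence was read.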
Pf growth 48h: inhibits P. falciparum growth in the first generation, 48 h; hit rate 5.9% among 310,000; P. falciparum luciferase growth in erythrocytes, 48 h; Potency, µM (doses to about 28.7 µM), inactives show at the highest dose activity change, negative = inhibition, hits mostly inhibitors; further: potency means the concentration at half of the fitted maximal effect; on the % scale 0 is the no-effect control and ±100 the full control effect
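Cell-based growth assay: transgenic P. falciparum expressing firefly luciferase, cultured in red cells within RPMI 1640 containing 0.5% w/v Albumax, 24 mM bicarbonate and gentamycin. A drop in luciferase activity indicates inhibition.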
NS1 function inh: blocks influenza NS1 protein function. Potency, µM (titrated, usually from 46.1 µM), inactives show top-dose activity, positive = more growth. hit rate 0.4% among 270,000. AID 2326; calls by dose curve; further: potency means the concentration at half of the fitted maximal effect; actives are rising curves; nearly all actives have a fitted effect of over 50% in size
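Recovery from NS1-induced slow growth read by OD600 in budding yeast switched to galactose assay medium (pH 6.0, -URA) at 1:100 dilution. Compound 23 nl per well; the matching strain lacking NS1 serves as control.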
Starred values were filed as active, the others as inactive; ? = inconclusive; / = not tested or not shown; ! = not active in a repeat; [ ] = remark or other dose. The list is not random: actives were taken first. Their share in the collection is about 21%. Unless noted, the call rests on the fitted dose curve; in most records, active means well fitted curve in the direction sought with a large enough effect; inconclusive means small, poorly fitted or top-dose-only effect, or another doubt; inactive means no such curve, though single readings can be large; an effect the other way counts as inactive or inconclusive.

SMILES	Sm TGR block	Shiga inhibitor	CHX counter	Pf growth 96h	Pf growth 48h	NS1 function inh
O=C1NC(c2ccccc2)C(C(=O)c2cccs2)C(O)(C(F)(F)F)N1 (configuration not stated)	32µM*	25	10	-12%	-5%	-2%
Cc1ccc2nc(NC(=O)CSCC(=O)OCC(=O)c3ccc(Br)cc3)sc2c1	-33%	46	15*	?	-19%	13%
O=C(C1CCN(c2nc3ccccc3[nH]2)CC1)N1CCN(c2ccccc2)CC1	-5%	/	/	/	/	/
COc1cccc(CNC(=O)c2cc3c(=O)oc4ccc(C)cc4c3s2)c1	6%	/	/	/	/	/
CN(c1ccccc1)S(=O)(=O)c1cccc(NS(=O)(=O)c2ccc(/C=C/C(=O)O)cc2)c1	?	-17	-1	?	120%	5%
CO[C@@H](COC(N)=O)C1=C(N2CC2)C(=O)C(C)=C(N2CC2)C1=O	/	/	/	0.54µM*	0.6µM*	/
CC(=O)c1c(C)[nH]c(C(=O)NCCc2c[nH]c3ccccc23)c1C	1%	41*	39*	38%	10%	15%
CN(C)C(CNC(=O)CCc1nc2cc(Cl)ccc2n(Cc2ccccc2)c1=O)c1ccccc1 (configuration not stated)	6%	/	/	10µM*	9.3µM*	/
CCCCc1nc2cc(C(=O)N3CCCCC3CC(=O)OCC)ccc2o1 (configuration not stated)	-2%	37	31*	8%	24%	9%
CCOc1ccc(Br)cc1S(=O)(=O)Nc1ccccc1N1CCOCC1	-13%	-7	9	/	8.3µM*	-31%
COc1ccc(OC)c(CC(=O)Nc2ccc3c(c2)CCC3)c1	1%	21	5	-5%	33%	-21%
O=c1[nH]c(C2CCN(S(=O)(=O)c3ccc4c(c3)OCCO4)CC2)nc2c1nnn2Cc1ccc(F)cc1	3%	-7	2	7%	1.5µM*	25%
Nc1cccc(Cl)c1N1CCOCC1	-21%	-13	-2	27%	21%	-4%
COCCn1c(-c2ccc(Cl)cc2)nc2c(c(=O)c3ccccc3n2C)c1=O	-1%	-81	-3	8.3µM*	?	4%
N#CSCC(=O)c1cccc2ccccc12	32µM*	-5	12	60%	-1%	-20%
O=C1C(=Cc2cccs2)C(=O)c2ccccc21	-12%	28	46*	2%	2%	-23%
Cc1cccc(N2CCN(C(=O)c3cnn(-c4ccc(F)cc4F)c3C3CCN(C(=O)OC(C)(C)C)CC3)CC2)c1C	30%	/	/	/	/	/
COC(=O)c1ccc2nc(NC(=O)CSCC(=O)OCC(=O)c3ccccc3)sc2c1	-27%	34	36*	19%	32%	-25%
Cc1cccc(C(=O)NC(=S)NNC(=O)c2cccs2)c1	?	25*	12	?	-26%	-70%
O=C(OCC(=O)N1CCOCC1)c1ccc2c(c1)OCCO2	10%	25	22	11%	43%	-1%
CCOC(=O)Cn1cc(/C=N/NC(=O)c2cc3ccccc3o2)c2ccccc21	11%	58	26*	10%	-18%	-10%
O=C(NCCN1CCOCC1)c1cc2ccccc2oc1=O	1%	35*	13	?	45%	-1%
Cc1ccc(-c2nc3nc(C)cc(N4CCN(c5cc(Cl)ccc5C)CC4)n3n2)cc1	-33%	/	/	/	/	/
CCOc1cc(CNCc2ccccc2)ccc1OCc1ccc(Cl)cc1	-2%	-13	-6	6%	?	-11%
COc1ccccc1C1CN(c2ccccc2)N=C1c1cccs1 (configuration not stated)	-7%	-11	6	-101%	/	23%
SMILES	Sm TGR block	Shiga inhibitor	CHX counter	Pf growth 96h	Pf growth 48h	NS1 function inh
O=C(/C=C/c1ccc(Br)cc1)NC1CCCCCC1	3%	62*	17*	160%	120%	-36%
CCOc1ccccc1N(CC)C(=O)c1cc2c(=O)n(CC)c3ccccc3c2s1	-9%	/	/	/	/	/
C=CCCC(=O)Nc1nc(C)c(-c2csc(Nc3ccc(Cl)cc3Cl)n2)s1	2%	14	3	8.3µM*	?	27%
CC(C)(C)CN1CCNC[C@H]1Cc1cccc2ccccc12	22µM*	/	/	9.3µM*	?	/
CN(C)c1oc(-c2ccccc2[N+](=O)[O-])nc1C#N	35µM*	-1	-1	3%	-7%	-3%
CCC(C)NC(=O)/C(=C/c1ccco1)c1ccccc1 (configuration not stated)	10µM*	-9	2	37%	?	16%
Cc1nccc2[nH]c(=O)c(C(=O)NC3CCCCC3C)cc12 (configuration not stated)	7%	22	1	3.3µM*	?	1%
O=C(Nc1ccccc1Oc1ccccc1)C1=COCCO1	0%	-4	7	-24%	-26%	-11%
Cn1nc(C(=O)Nc2ccc(S(=O)(=O)NCc3ccco3)cc2)c2ccccc2c1=O	3%	52*	53*	12µM*	?	-2%
CC(=O)c1c(C)[nH]c(C(=O)OCC(=O)N(Cc2ccccc2)C(C)(C)C)c1C	0%	/	/	?	-11%	/
Cn1c(NCc2cccc(Br)c2)nc2ccccc21	4%	26*	13*	-4%	-12%	-15%
Cn1c(O)c(/C=C2\C=Nc3ccccc32)c(=O)n(C)c1=O	-28%	10	-4	45%	0%	-1%
CCOc1ccc(OCC)c(NC(=O)CN2CCN(CC)CC2)c1	1%	-4	-3	-14%	-26%	-9%
CCCC(=O)n1nc(-c2ccco2)nc1NCc1ccccc1Cl	6%	/	/	/	/	/
Cn1c2cc(C=O)sc2c2cnn(Cc3ccccc3F)c(=O)c21	/	-7	-6	/	/	/
O=C(/C=C/c1ccc(Cl)cc1)N1CCN(c2ncccn2)CC1	1%	-2	-5	-7%	/	14%
CC(=O)C1=C(c2ccccc2)NC(=O)NC1c1ccc2c(c1)OCO2 (configuration not stated)	-6%	/	-2	1%	31%	9%
COCCc1nc2ccc(C(=O)N(C)Cc3cccc(-n4cccn4)c3)cc2o1	-14%	82*	62*	?	0%	-12%
CC(OC(=O)c1cc(=O)[nH]c2ccccc12)C(=O)NC1CCCC1 (configuration not stated)	1%	/	/	28%	6%	/
O=C(c1cccn2c(=O)c3cc(Cl)ccc3nc12)N1CCN(Cc2ccc3c(c2)OCO3)CC1	?	-6	2	-4%	?	-59%
CCOc1ccc(NC(=O)C(CC)n2nc(C)c3c(C)n(-c4ccccc4)nc3c2=O)cc1 (configuration not stated)	1%	-5	-9	13µM*	?	13%
CC(C)C[C@H](N)c1nnc(S(=O)(=O)Cc2cccc(F)c2)o1	?	29	32*	/	-4%	-177%
Nc1ccc(S(=O)(=O)NC(Cc2ccccc2)C(=O)O)cc1 (configuration not stated)	-5%	-12	-1	-3%	3%	6%
OCC[C@@H]1C[C@@H](O)[C@H](O)[C@]2(Cc3ccccc3O2)O1	3%	-10	1	11%	32%	-6%
